Experimental findings from PubChem BioAssay (EPA / NIEHS) are described below.

SMILES strings stand for the structures. Inconclusive results are not listed. Active and inactive are the calls of the source. How the source made its calls: active means hit-call score of the fitted dose curve at least 0.9, where 1 is the maximum; inconclusive means response in the unintended direction; inactive means score below 0.9.

Hepatocyte nuclear factor 4-alpha (Homo sapiens), sequence (P41235 whole entry, looked up): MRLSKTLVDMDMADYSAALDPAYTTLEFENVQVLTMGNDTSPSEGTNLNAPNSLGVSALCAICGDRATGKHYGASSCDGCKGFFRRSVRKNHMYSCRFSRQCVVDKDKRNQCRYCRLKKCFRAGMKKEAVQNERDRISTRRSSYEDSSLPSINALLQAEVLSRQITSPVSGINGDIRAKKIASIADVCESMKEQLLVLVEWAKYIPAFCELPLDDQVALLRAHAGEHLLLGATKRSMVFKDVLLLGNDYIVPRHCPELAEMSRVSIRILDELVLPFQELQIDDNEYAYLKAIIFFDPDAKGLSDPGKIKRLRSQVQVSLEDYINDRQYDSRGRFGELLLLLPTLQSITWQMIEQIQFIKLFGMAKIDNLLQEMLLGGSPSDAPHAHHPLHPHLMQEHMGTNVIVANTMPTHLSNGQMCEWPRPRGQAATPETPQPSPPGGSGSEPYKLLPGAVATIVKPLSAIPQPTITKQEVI

The assay addresses Hepatocyte nuclear factor 4-alpha (Homo sapiens) (UniProt P41235). Put plainly: ATG_HNF4a_TRANS: Attagene TRANS-FACTORIAL HepG2 Assay for human Hepatocyte Nuclear Factor 4 alpha (HNF4a) (AID 2282982). Particulars: HepG2 HNF4a transactivation reporter, mRNA readout. As for the experimental part: ATG_TRANS is a cell-based, multiplexed-readout assay that uses HepG2, a human liver cell line, with measurements taken at 24 hours after chemical dosing in a 24-well plate.ATG_HNF4a_TRANS is one of 30 assay component(s) measured or calculated from the ATG_TRANS assay. It is designed to make measurements of mRNA induction, a form of inducible reporter, as detected with fluorescence intensity signals by Reverse transcription polymerase chain reaction (RT-PCR) and Capillary electrophoresis technology.Data from the assay component ATG_HNF4a_TRANS was analyzed into 1 assay endpoint. This assay endpoint, ATG_HNF4a_TRANS, was analyzed in the positive analysis fitting direction relative to DMSO as the negative control and baseline of activity. Using a type of inducible reporter, measures of mRNA for gain-of-signal activity can be used to understand the reporter gene at the transcription factor-level as they relate to the gene HNF4A. Furthermore, this assay endpoint can be referred to as a primary readout, because this assay has produced multiple assay endpoints where this one serves a reporter gene function. To generalize the intended target to other relatable targets, this assay endpoint is annotated to the nuclear receptor intended target family, where the subfamily is orphan.
Human liver HepG2 cells are transiently transfected with multiple reporter transcription units (MRTUs) in 6-well plates using FuGene 6 reagent (Roche; 3 ml FuGene/1 mg DNA). The MRTU constructs are regulated by a cis-regulating element (promoter). […] A major difference between the CIS and TRANS system is that in CIS activities of endogenous TFs are measured, whereas the TRANS assay evaluates changes in activities of exogenous, chimeric NR-Gal4 proteins. […] At the end of 24 hour incubation, total RNA was isolated using TriZol reagent (Invitrogen). The isolated RNA is then reverse-transcribed using oligo(dT) primer and Mo-MLV reverse transcriptase (Invitrogen) with DNAse I (Ambion) treatment for 30 min. The one-tenth of the produced cDNA was amplified by PCR using Taq DNA polymerase (Invitrogen) and two reporter sequence-specific primers. The PCR products were fluorescently labeled by primer extension with 6-arboxyfluorescein (6-FAM) 5'-labeled reporter sequence-specific primer (2 min at 95 C, 20 s at 68 C and 10 min at 72 C) and these products were digested with 5U of HpaI (New England Biolabs) for 2h at 37 C. The fragments were purified using Qiaquick PCR columns (Qiagen), analyzed on an ABI 3130xL genetic analyzer (Applied Biosystems) with peak positions identified by using a set of X-rhodamine (ROX)-labeled MapMarker1000 molecular weight standards (BioVentures). The raw capillary electrophoresis data was processed using Attagraph software (Attagene).
As for `COC(=O)/C=C/C(C)=C\C=C\C(C)=C\C=C\C=C(C)\C=C\C=C(C)\C=C\C(=O)O`, the molecule was called inactive.

`C(=CC=Nc1ccccc1)C=CNc1ccccc1`: the outcome was inactive.

With `O=C1c2ccccc2C(=O)C1c1nc2ccccc2c(Br)c1O`, the result was inactive.

Consider `CCOC(=O)CC`, for which the molecule was called inactive. Take `O=C1OC(=O)c2cc(Oc3ccc4c(c3)C(=O)OC4=O)ccc21`: the call was inactive. The value for `CCCCCCCCC(=O)OCC` was “inactive”.

`O=C1CCCCCN1SSN1CCCCCC1=O`: the call was inactive. As for `CCCCCCCCO[C@@H]1O[C@H](CO)[C@@H](O)[C@H](O)[C@H]1O`, the entry is “inactive”; as for `CC(C)=CC1CC(C)CCO1` (stereo not given), “inactive”.

Regarding `CCCCCCOC(=O)C(C)CC` (stereo not given), the outcome was inactive.

With `Cn1c(=O)[nH]c2ncn(C)c2c1=O`, the molecule was called inactive. As for `CC1=NN(c2cc(S(=O)(=O)O)ccc2Cl)C(=O)C1N=Nc1ccccc1` (stereo not given), the entry is “inactive”.

With `COc1ccc2nc(N)sc2c1`, the result was inactive.

Turning to `CC(C)(C)c1ccc(N)cc1`, the molecule was classed as inactive. The value for `Nc1ccc(N)c(Cl)c1` was “inactive”; that for `CC(C)=CCC[C@H](C)CCO` was “inactive”.

`CCN(Cc1cccc(S(=O)(=O)O)c1)c1ccc(C(=C2C=CC(=[N+](CC)Cc3cccc(S(=O)(=O)[O-])c3)C=C2)c2ccccc2)cc1`: the molecule was classed as inactive. The value for `CC1(C)S[C@@H]2[C@H](NC(=O)COc3ccccc3)C(=O)N2[C@H]1C(=O)O` was “inactive”; that for `CCCc1ccc(OC)cc1` was “inactive”. In the case of `[Cl][In]([Cl])[Cl]`, the call was inactive. On to `NC(=O)NNC(N)=O`, for which the outcome was inactive. `O=C(Oc1ccccc1)c1ccc2ccccc2c1O`: the outcome was inactive. As for `Cc1oncc1C(=O)Nc1ccc(C(F)(F)F)cc1`, the entry is “inactive”. The value for `CCCCC(CC)COC(=O)c1ccccc1O` (stereo not given) was “inactive”.

In the case of `CCN(CC#N)c1cccc(C)c1`, the molecule was called inactive. Take `c1ccc(CCCc2ccncc2)cc1`: the call was inactive. Consider `Cc1cccc(N)n1`, for which the call was inactive. On to `COCc1c(C(C)C)nc(C(C)C)c(/C=C/[C@@H](O)C[C@@H](O)CC(=O)O)c1-c1ccc(F)cc1`, for which the result was inactive. For the molecule `COC=O`, the result was inactive. As for `O=C1CCC(=O)N1Cl`, the entry is “inactive”; as for `CN1C(=O)N(C)C(O)C1O` (stereo not given), “inactive”; as for `c1cc(N(CC2CO2)CC2CO2)ccc1OCC1CO1` (stereo not given), “inactive”. As for `CC=CC(F)(F)C(F)(F)C(F)(F)F`, the entry is “inactive”.

For `N=c1ccn2c(n1)O[C@H]1[C@H](O)[C@@H](CO)O[C@H]12`, the molecule was classed as inactive. As for `O=C(O)CCCCCCCCCC(=O)O`, the entry is “inactive”; as for `C/C=C\C/C=C/CCCCCCCCOC(C)=O`, “inactive”; as for `Cc1cc(O)c(Cl)c(C)c1Cl`, “inactive”.

`CCCCCCC(O)CO` (stereo not given): the outcome was inactive. Consider `c1c[nH]cn1`, for which the outcome was inactive.

As for `[Cl][Bi]([Cl])([c]1ccccc1)([c]1ccccc1)[c]1ccccc1`, the call was inactive.
